Results: PMC5540273 (PLoS ONE, 2017)

test system: T1, YANK2; details: concentration: 1 μM, replicates: in singlicate; n = 1
T1 construct: gene STK32B
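Also: KINOMEscan kinase panel screen.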

| Compound | %Inh [%] |
| --- | --- |
| CC(C)(C)n1cnc2c(N)ncnc21 [SKF-97359] | 0 |
| Cc1cccc(Cn2ccn3c(=O)cc(N4CCOCC4)nc23)c1 [GSK2297542] | 0 |
| c1ccc(-c2cc(-c3c[nH]nc3-c3ccccn3)ccn2)cc1 [GW576604] | 0 |
| O=C(Nc1cccc(-c2nn3ncccc3c2-c2ccnc(Nc3cccc(C(F)(F)F)c3)n2)c1)c1c(F)cccc1F [GSK299495] | 15 |
| COc1cc2c(cc1OC[C@@H](O)CO)ncc1c3ccc(C#N)cc3[nH]c21 | 0 |
| N#Cc1ccc(-c2cc(-c3c[nH]nc3-c3ccccn3)ccn2)cc1 [GW693028] | 7 |
| Fc1ccc(-c2ncn(CCCN3CCOCC3)c2-c2ccccn2)cc1 [SB-211742] | 0 |
| COc1ccc(Nc2nccc(N3CCC(NC(=O)Nc4cccc(C(C)=O)c4)C3)n2)cc1 (stereo not drawn) [GSK1379731] | 0 |
| Cn1cc(-c2ccc3c(c2)CCN3C(=O)Cc2ccccc2Cl)c2c(N)ncnc21 [GSK2608885] | 84 |
| CNc1ncnc2[nH]ncc12 [SKF-18355] | 9 |
| Cc1cccc(-c2nc(Nc3ccc4ncsc4c3)c3ccccc3n2)n1 [GW867588] | 0 |
| [2H]C([2H])(c1cccc(C(F)(F)F)c1C)n1ccn2c(=O)nc(N3CCOCC3)cc12 [GSK2336394] | 0 |
| Cc1c2ccc(N(C)c3ccnc(Nc4cccc(S(N)(=O)=O)c4)n3)cc2nn1Cc1ccccc1.Cl.Cl [GW787226] | 0 |
| O=C(c1ccc(-c2cc(-c3c[nH]nc3-c3ccccn3)ccn2)cc1)N1CCOCC1 [GW812171] | 63 |
| CCn1cnc2c(N)ncnc21 [GW345098] | 0 |
| Cl.Nc1ncnc2occ(-c3ccc(NC(=O)Nc4cc(C(F)(F)F)ccc4F)cc3)c12 [SB-707548] | 17 |
| CC(=O)Nc1ccc(COc2ccc(Nc3ccnc4cc(-c5ccccn5)ccc34)cc2)cc1.Cl [GW440148] | 2 |
| Cc1nnc(-c2ccc3occ(-c4ccc(C(C)O)cc4)c3c2)o1 (stereo not drawn) | 2 |

| Compound | %Inh [%] |
| --- | --- |
| Cc1nnc(-c2ccc3ncc(-c4ccc(S(C)=O)cc4)n3c2)o1 (stereo not drawn) | 0 |
| c1ccc(-c2n[nH]cc2-c2ccnc3ccccc23)nc1 [GW271431] | 4 |
| CCCCCc1nc2c(N)ncnc2n1CCCCC [SKF-97255] | 12 |
| CN1c2ccc(CNc3ccc(F)cc3)cc2-c2c(cnn2C)S1(=O)=O | 0 |
| NCC(NC(=O)c1cc(-c2cn[nH]c2)c(-c2ccnc3[nH]ccc23)s1)c1ccccc1.O=C(O)C(F)(F)F.O=C(O)C(F)(F)F (stereo not drawn) [GSK1325775] | 0 |
| O=C(Nc1n[nH]c2cc(-c3cccc(F)c3)ccc12)C1CC1 [SB-735464] | 0 |
| COc1ccc(COc2cc(-n3cnc4ccccc43)sc2C(N)=O)cc1 [GSK1024304] | 0 |
| CN(C(=O)c1ccc(-c2cc(-c3c[nH]nc3-c3ccccn3)ccn2)cc1)C1CCOCC1 [GW810083] | 0 |
| O=c1cc(N2CCOCC2)nc2n(Cc3cccc(Cl)c3Cl)c(C3CC3)nn12 [GSK2358994] | 0 |
| COc1cc2ncn(-c3cc(OCc4sccc4Cl)c(C(N)=O)s3)c2cc1OC [GSK448459] | 0 |
| CCc1ccnc(/C=C/c2n[nH]c3cc(Sc4ccccc4C(=O)NC)ccc23)c1 | 0 |
| CSc1ccc(-c2cc3ncnc(SCC(=O)O)c3s2)cc1 | 0 |
| COc1ccc(Nc2nccc(N3CCC(NC(=O)Nc4cc(C)ccc4C)C3)n2)cc1 (stereo not drawn) [GSK1379741] | 0 |
| Cc1c(Cn2c(C)nn3c(=O)cc(N4CCOC(C)C4)nc23)cccc1C(F)(F)F (stereo not drawn) [GSK2344444] | 0 |
| O=C1NC(=O)C(N2CCc3ccccc32)=C1c1cccc(Cl)c1 [SB-408010] | 19 |
| Cn1ccc2ncnc(Oc3ccc(NC(=O)Nc4ccncc4)c(Cl)c3)c21 | 5 |
| O=C(NOCC1CC1)c1ccc(F)c(F)c1Nc1ccc(I)cc1Cl | 0 |
| Cc1ccc(NC(=O)c2ccnc(N3CCN(C)CC3)c2)cc1-c1ccc(C(=O)NCC2CC2)cc1 [GW775604] | 1 |
